The values that follow come from PubChem BioAssay (NCI).

Among the test systems are NCI-H23 lung; NCI-H226 lung; NCI-H322M lung; HOP-62 NSCLC; NCI-H460 lung; HOP-92 NSCLC; NCI-H522 lung; A549/ATCC NSCLC; 786-0 renal; COLO 205 colon; DU-145 prostate; K-562 leukemia; MALME-3M melanoma; MDA-MB-231 breast; RXF 393 renal; SF-268 CNS; SF-295 CNS; SF-539 CNS; UACC-257 melanoma.
Assay in all cases: NCI-60 one-dose screen, 48 h (100 = growth as untreated, 0 = no growth, -100 = all killed)
Conditions in all cases: 10 µM unless noted

The panel holds about 83,000 compounds, 20% with a hit somewhere; the sample as a whole holds those more often.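 Treatment: one concentration, 48 hours, 96-well format. Scoring: percent growth, with anything below 10 considered active.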 A number with no mark means an inactive call. The source made the active and inactive calls.

Take `COc1ccc(NC(=O)C(=O)c2c[nH]c3ccc(F)cc23)cc1`: the growth in the test on NCI-H23 lung is 97.8%; in the test with NCI-H226 lung, 101%; in the test on NCI-H322M lung, 73%; in the test with HOP-62 NSCLC it was 103%; in the test on NCI-H460 lung, 90.7%; in the test with HOP-92 NSCLC it was 99.2%. For the same molecule, the growth is 85.1% with NCI-H522 lung; 78.7% in the test with A549/ATCC NSCLC; 56.1% in the test with 786-0 renal; 104% in the test on COLO 205 colon; 88.9% in the test with DU-145 prostate; 90.6% in the test on K-562 leukemia. The growth is 115% with MALME-3M melanoma; 95.5% in the test on MDA-MB-231 breast; 103% in the test on RXF 393 renal; 94.7% in the test with SF-268 CNS; 102% in the test on SF-295 CNS; 108% in the test with SF-539 CNS. In addition, the growth in the test on UACC-257 melanoma was 101%.

For the molecule `COc1ccc(OC)c(Nc2nc3nonc3nc2Nc2cc(OC)ccc2OC)c1`, the growth was 50% in the test with NCI-H23 lung; 50.3% in the test with NCI-H226 lung; 68.6% in the test with NCI-H322M lung; -12.8% (active) in the test on HOP-62 NSCLC; 22% in the test with NCI-H460 lung; 13.2% in the test with HOP-92 NSCLC. In addition, the growth is 37.7% in the test on NCI-H522 lung; 20.7% in the test on A549/ATCC NSCLC; -23.8% (active) in the test with 786-0 renal; 93.7% in the test on COLO 205 colon; 55.5% in the test with DU-145 prostate; 75.5% in the test with K-562 leukemia. Also, the growth was 29.9% with MALME-3M melanoma; -1.9% (active) with MDA-MB-231 breast; 14.8% in the test on RXF 393 renal; 45.6% in the test with SF-268 CNS; 77.9% in the test on SF-295 CNS; 9.98% (active) in the test with SF-539 CNS. The growth in the test on UACC-257 melanoma is 52.1%.

With `Nc1c(C(=O)c2ccccc2)nnc2ncnn12`, the growth was 95.6% with NCI-H23 lung; 94.5% with NCI-H226 lung; 98.2% with NCI-H322M lung; 97% in the test with HOP-62 NSCLC; 106% in the test on NCI-H460 lung; 95.2% in the test with HOP-92 NSCLC. The growth with NCI-H522 lung is 88.5%; in the test with A549/ATCC NSCLC, 95.2%; with 786-0 renal, 97.2%; in the test with COLO 205 colon, 103%; with DU-145 prostate, 106%; with K-562 leukemia, 97.1%. For the same molecule, the growth with MALME-3M melanoma is 107%; with MDA-MB-231 breast it was 93%; in the test with RXF 393 renal, 110%; in the test with SF-268 CNS it was 102%; in the test with SF-295 CNS it was 103%; in the test with SF-539 CNS, 117%. The growth in the test with UACC-257 melanoma was 95.4%.

As to `Nc1c(C(=O)c2ccc(Cl)s2)sc2nc3c(cc12)CCCC3`, the growth was 91.5% in the test with NCI-H23 lung; 96.6% in the test with NCI-H226 lung; 103% in the test with NCI-H322M lung; 97.3% with HOP-62 NSCLC; 98.6% in the test with NCI-H460 lung; 82.5% in the test with HOP-92 NSCLC. In addition, the growth in the test with NCI-H522 lung was 83.1%; in the test with A549/ATCC NSCLC it was 100%; in the test on 786-0 renal it was 106%; in the test with COLO 205 colon it was 110%; with DU-145 prostate, 110%; with K-562 leukemia, 101%. The growth with MALME-3M melanoma is 100%; with MDA-MB-231 breast, 108%; in the test with RXF 393 renal, 113%; in the test on SF-268 CNS, 104%; in the test on SF-295 CNS, 102%; in the test on SF-539 CNS it was 96.8%. In the test with UACC-257 melanoma, the growth was 105%.

Consider `Cc1nc(Nc2ccc(S(=O)(=O)Nc3cc(C)on3)cc2)c2ccccc2n1`, for which the growth in the test with NCI-H23 lung was 107%; in the test with NCI-H226 lung it was 99.7%; in the test on NCI-H322M lung, 104%; in the test with HOP-62 NSCLC it was 101%; in the test with NCI-H460 lung, 112%; in the test with HOP-92 NSCLC it was 89%. Further, the growth in the test on NCI-H522 lung was 86.3%; in the test on A549/ATCC NSCLC it was 108%; in the test on 786-0 renal, 98.3%; in the test on COLO 205 colon, 116%; in the test with DU-145 prostate, 112%; in the test with K-562 leukemia it was 99.9%. Further, the growth is 93.2% in the test with MALME-3M melanoma; 108% in the test with MDA-MB-231 breast; 99.5% in the test on SF-268 CNS; 95.4% in the test with SF-295 CNS; 97.6% with SF-539 CNS; 103% in the test on UACC-257 melanoma.

`CCCc1cc(=O)oc2c3c(c4c(c12)OC(C)(C)C=C4)O[C@@H](C)[C@H](C)C3=O`: the growth with NCI-H23 lung is 61.1%; in the test on NCI-H226 lung, 89.8%; in the test with NCI-H322M lung, 81%; with HOP-62 NSCLC it was 102%; in the test with NCI-H460 lung, 60.5%; with HOP-92 NSCLC, 43.7%. For the same molecule, the growth with NCI-H522 lung was 71.9%; in the test on A549/ATCC NSCLC it was 64.5%; in the test with 786-0 renal, 72.8%; in the test with COLO 205 colon it was 74.8%; in the test with DU-145 prostate, 79.4%; in the test with K-562 leukemia it was 47.6%. Also, the growth in the test with MALME-3M melanoma is 90%; in the test on MDA-MB-231 breast, 71.9%; in the test on RXF 393 renal, 18.4%; in the test with SF-268 CNS, 86.4%; with SF-295 CNS, 69.9%; in the test on SF-539 CNS, 81%. Besides, the growth in the test with UACC-257 melanoma was 55.1%.

In the case of `CN(C)CCn1cc(-c2ccc3c(Nc4ccc(CC(=O)Nc5cccc(F)c5)cc4)ncnc3c2)cn1`, the growth in the test with NCI-H23 lung is -57.2% [30 µM] (active); in the test on NCI-H226 lung, -36.7% [30 µM] (active); in the test on NCI-H322M lung, -94.5% [30 µM] (active); in the test with HOP-62 NSCLC, -23.2% [30 µM] (active); in the test on NCI-H460 lung it was -74.1% [30 µM] (active); in the test with HOP-92 NSCLC, -28.8% [30 µM] (active). The growth was -30.5% [30 µM] (active) in the test with NCI-H522 lung; -41.4% [30 µM] (active) in the test on A549/ATCC NSCLC; -50.8% [30 µM] (active) in the test on 786-0 renal; -61.8% [30 µM] (active) in the test on COLO 205 colon; -95.8% [30 µM] (active) in the test on DU-145 prostate; -29.2% [30 µM] (active) in the test with K-562 leukemia. Moreover, the growth with MALME-3M melanoma was -92% [30 µM] (active); with MDA-MB-231 breast, -85.7% [30 µM] (active); in the test with SF-268 CNS, -61.7% [30 µM] (active); with SF-295 CNS, -79.8% [30 µM] (active); with SF-539 CNS, -94.2% [30 µM] (active); with UACC-257 melanoma, -59.7% [30 µM] (active).

Take `CO/C(=C1/NC(=O)C(Cc2ccc(O)c(Br)c2)N(C)C(=O)C(C)NC(=O)CCC/C=C(\C)CCC(C)OC1=O)c1ccccc1` (centres undefined): the growth with NCI-H23 lung was 25.1%; in the test with NCI-H226 lung, -33.9% (active); in the test with NCI-H322M lung, -34.3% (active); in the test on HOP-62 NSCLC, -19.7% (active); in the test on NCI-H460 lung, -22.1% (active); in the test with HOP-92 NSCLC it was -53.9% (active). For the same molecule, the growth was -61.1% (active) in the test on NCI-H522 lung; -49.5% (active) in the test on A549/ATCC NSCLC; -35.6% (active) with 786-0 renal; 7.23% (active) with COLO 205 colon; -17.3% (active) with DU-145 prostate; 6.13% (active) with K-562 leukemia. Also, the growth with MDA-MB-231 breast is -31.3% (active); in the test on RXF 393 renal it was -79.5% (active); in the test on SF-268 CNS it was -43.6% (active); in the test on SF-295 CNS, -65.3% (active); in the test on SF-539 CNS it was -52.3% (active); in the test on UACC-257 melanoma, -54% (active).
